Experimental data as given in PubChem BioAssay (Tox21).
Records with an inconclusive call do not appear. Where a call stands in place of a potency, no number is given. The source made the active and inactive calls. Calls come from the whole dose curve.

Experiment: p53 small molecule agonists, cell-based qHTS assay with rat liver microsomes (AID 1963578)
Settings: HCT-116 p53RE-bla, beta-lactamase ratio, 16 h; series mostly up to 66 µM
From the text: U.S. Tox21 Program National Center for Advancing Translational Sciences [NCATS] Division of Preclinical Innovation [DPI] U.S. Environmental Protection Agency [EPA] National Institutes of Environmental Health Sciences [NIEHS] National Toxicology Program [NTP] U.S. Food and Drug Administration [FDA] Tox21 Assay Overview: p53, a tumor suppressor protein, is activated following cellular insult, including DNA damage and other cellular stresses. The activation of p53 regulates cell fate by inducing DNA repair, cell cycle arrest, apoptosis, or cellular senescence. The activation of p53, therefore, is a good indicator of DNA damage and other cellular stresses. […] The activation of the reporter gene under culture conditions can be detected by fluorescence intensity. This cell line was used to screen the Tox21 10K compound library in the condition of presence of rat liver microsomes and to identify agonists that activate the p53 signaling pathway after in vitro metabolic activation (Ooka et al., Archive of Toxicology 96:1975-1987, 2022).
Tox21 Assay Protocol Summary: The p53RE-bla cells were dispensed at 4,000cells/3ul/well in 1536-well black-clear bottom plates. After the assay plates were incubated at 37 C, 5% CO2 incubator for 5 hours, 23 nL of compounds dissolved in DMSO, positive controls or DMSO only was transferred to the assay plate. Following compound addition, 3 uL of rat liver microsomes (Molecular Toxicology, Boone, NC) at final concentration of 0.5 mg/mL and 1uL of Beta-Nicotinamide adenine dinucleotide 2-phosphate (NADPH) at final concentration of 0.5 mg/mL were transferred to the assay plate. The plates were incubated at 37 C for 16 hours. 1 uL of LiveBLAzer detection mixture was added to each well and the plates were incubated at room temperature in the dark for 2 h.

| SMILES | Potency |
| --- | --- |
| CN1CCCC1 | inactive |
| CCOC(=S)SSC(=S)OCC | inactive |
| CC(=O)NCCO | inactive |
| CC1(C)[C@H](C(=O)OCc2cccc(Oc3ccccc3)c2)[C@@H]1C=C(Cl)Cl | inactive |
| C=C(C)C(=O)OCCCCCCCCCCCCC | inactive |
| CC(C)(C)c1ccc(CCC=O)cc1 | inactive |
| CC(C)CC=O | inactive |
| N#CCc1cccc(C(F)(F)F)c1 | inactive |
| COC(/C=C(\C)CCC=C(C)C)OC | inactive |
| CO[Si](CCCOCC1CO1)(OC)OC (stereo not given) | inactive |
| CCC(O)CO (stereo not given) | inactive |
| CCCC(=O)OCC(COC(=O)CCC)OC(=O)CCC | inactive |
| Cc1cc(N)no1 | inactive |
| CCCCCCCCSCCO | inactive |
| CN(C)CCCN(C)CCCN(C)C | inactive |
| COc1cc(C(=O)N2CCOCC2)cc(OC)c1OC | inactive |
| CCCOC(C)=O | inactive |
| CCC(C)(O)CCC=C(C)C (stereo not given) | inactive |
| CC(COCCO)OCCO (stereo not given) | inactive |
| CCCc1cc(C(N)=S)ccn1 | inactive |

| SMILES | Potency |
| --- | --- |
| O=[N+]([O-])c1ccc(Oc2ccc([N+](=O)[O-])cc2)cc1 | inactive |
| C=C(C)C(=O)OCCC[Si](Cl)(Cl)Cl | inactive |
| Cc1cccc2cccnc12 | inactive |
| C=CCCC(=O)/C=C/C1C(C)=CCCC1(C)C (stereo not given) | inactive |
| CC1=CCC(C(C)C)=CC1 | inactive |
| O=C(O)c1ccco1 | inactive |
| C1=CCC2CC=CC2C1 (stereo not given) | inactive |
| COc1cccc(OC)c1C(=O)N[C@@H]1C(=O)N2[C@@H]1SC(C)(C)[C@@H]2C(=O)O | inactive |
| CC/C=C\CC1=C(C)CCC1=O | inactive |
| CCC(COC(=O)CCS)(COC(=O)CCS)COC(=O)CCS | inactive |
| Nc1ccncc1N | inactive |
| OCC(CO)N[C@H]1C[C@](O)(CO)[C@@H](O)[C@H](O)[C@H]1O | inactive |
| IC(I)I | inactive |
| C=CCOCC(O)CO (stereo not given) | inactive |
| CC[C@H](C)[C@@H](C(=O)O)n1sc2ccccc2c1=O | inactive |
| Nc1ccc(Oc2ccc(Cl)cc2)cc1 | inactive |
| Cc1cc(C)c(C)c(O)c1 | inactive |
| COc1cc(Cl)ccc1Cl | inactive |
| CCCC=O | inactive |
| O=[N+]([O-])c1cncn1CCN1CCOCC1 | inactive |
